Laboratory results reported in PubChem BioAssay AID1159580 (chemical genetic matrix, 2015).
Screen size: about 5,500 compounds; about 2,000 (36%) were called active. Roughly 18% stayed inconclusive and do not appear here. This is one part of the list. Values without a mark were called inactive. No stated cut-off is given here; in the data, active means normalized growth mostly below about 0.91 (no sharp cut-off); inconclusive means no clear call, values can overlap the other calls; inactive means mostly above about 0.92.

Test: chemical genetic growth profiling, strain panel (AID 1159580);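 further: tested at 20 µM; growth read once vehicle control cultures reached saturation at 30 °C; 1 = growth at the plate median or of vehicle wells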
Settings: S. cerevisiae deletion strains, growth OD

O=C(O)CCC(=O)Nc1ccc(S(=O)(=O)Nc2nccs2)cc1
normalized growth (locus YAL021C, strain ccr4, stronger effect = lower value): 1
normalized growth (locus YAL026C, strain drs2, stronger effect = lower value): 1
normalized growth (locus YAL030W, strain snc1, stronger effect = lower value): 1.03
normalized growth (locus YBL061C, strain skt5, stronger effect = lower value): 0.994
normalized growth (locus YBR009C, strain hhf1, stronger effect = lower value): 1.02
normalized growth (locus YBR023C, strain chs3, stronger effect = lower value): 0.993
normalized growth (locus YBR171W, strain sec66, stronger effect = lower value): 0.997
normalized growth (locus YBR231C, strain swc5, stronger effect = lower value): 0.996
normalized growth (locus YBR279W, strain paf1, stronger effect = lower value): 0.989
normalized growth (locus YCL011C, strain gbp2, stronger effect = lower value): 0.728 (active)
normalized growth (locus YCL016C, strain dcc1, stronger effect = lower value): 0.985
normalized growth (locus YCL061C, strain MRC1, stronger effect = lower value): 0.996
normalized growth (locus YCL069W, strain vba3, stronger effect = lower value): 1
normalized growth (locus YCR088W, strain abp1, stronger effect = lower value): 0.994
normalized growth (locus YDL005C, strain med2, stronger effect = lower value): 0.987
normalized growth (locus YDL040C, strain nat1, stronger effect = lower value): 0.999
normalized growth (locus YDR001C, strain nth1, stronger effect = lower value): 1
normalized growth (locus YDR069C, strain doa4, stronger effect = lower value): 1
normalized growth (locus YDR137W, strain rgp1, stronger effect = lower value): 0.989
normalized growth (locus YDR159W, strain sac3, stronger effect = lower value): 0.922
normalized growth (locus YDR195W, strain ref2): 0.967
normalized growth (locus YDR297W, strain sur2, stronger effect = lower value): 1.01
normalized growth (locus YDR334W, strain swr1, stronger effect = lower value): 0.989
normalized growth (locus YDR335W, strain msn5, stronger effect = lower value): 0.992
normalized growth (locus YDR392W, strain spt3, stronger effect = lower value): 0.912
normalized growth (locus YEL003W, strain gim4, stronger effect = lower value): 1.02
normalized growth (locus YEL037C, strain rad23, stronger effect = lower value): 1.01
normalized growth (locus YEL061C, strain CIN8 (second series), stronger effect = lower value): 1.02
normalized growth (locus YER015W, strain faa2, stronger effect = lower value): 1
normalized growth (locus YER016W, strain bim1, stronger effect = lower value): 0.981
normalized growth (locus YER111C, strain swi4, stronger effect = lower value): 1.01
normalized growth (locus YER155C, strain BEM2 (second series), stronger effect = lower value): 0.981
normalized growth (locus YFR010W, strain ubp6, stronger effect = lower value): 1
normalized growth (locus YGL167C, strain pmr1, stronger effect = lower value): 0.995
normalized growth (locus YGL173C, strain kem1, stronger effect = lower value): 0.987
normalized growth (locus YGL227W, strain vid30, stronger effect = lower value): 0.994
normalized growth (locus YGL240W, strain doc1, stronger effect = lower value): 1
normalized growth (locus YGL253W, strain hxk2, stronger effect = lower value): 1
normalized growth (locus YHR013C, strain ard1, stronger effect = lower value): 0.983
normalized growth (locus YHR027C, strain rpn1, stronger effect = lower value): 0.991
normalized growth (locus YHR030C, strain SLT2, stronger effect = lower value): 1.04
normalized growth (locus YHR079C, strain IRE1, stronger effect = lower value): 1.06
normalized growth (locus YHR142W, strain chs7, stronger effect = lower value): 1
normalized growth (locus YJL092W, strain hpr5, stronger effect = lower value): 1
normalized growth (locus YJL095W, strain BCK1 (second series), stronger effect = lower value): 0.996
normalized growth (locus YJL095W, strain BCK1, stronger effect = lower value): 1.01
normalized growth (locus YJL115W, strain asf1, stronger effect = lower value): 0.997
normalized growth (locus YJL129C, strain trk1, stronger effect = lower value): 0.994
normalized growth (locus YJL154C, strain vps35, stronger effect = lower value): 0.99
normalized growth (locus YJL164C, strain tpk1, stronger effect = lower value): 0.998
normalized growth (locus YJL166W, strain qcr8, stronger effect = lower value): 1
normalized growth (locus YJL187C, strain SWE1, stronger effect = lower value): 1.01
normalized growth (locus YJR066W, strain TOR1, stronger effect = lower value): 0.998
normalized growth (locus YKL160W, strain elf1, stronger effect = lower value): 1.01
normalized growth (locus YKR026C, strain gcn3, stronger effect = lower value): 1
normalized growth (locus YKR091W, strain srl3, stronger effect = lower value): 0.998
normalized growth (locus YLL001W, strain dnm1, stronger effect = lower value): 1.01
normalized growth (locus YLL026W, stronger effect = lower value): 0.987
normalized growth (locus YLL041C, strain sdh2, stronger effect = lower value): 1.01
normalized growth (locus YLR027C, strain aat2, stronger effect = lower value): 1.01
normalized growth (locus YLR113W, strain HOG1, stronger effect = lower value): 1.02
normalized growth (locus YLR221C, strain rsa3, stronger effect = lower value): 1
normalized growth (locus YLR258W, strain gsy2, stronger effect = lower value): 0.993
normalized growth (locus YLR262C, strain YPT6 (second series), stronger effect = lower value): 1.01
normalized growth (locus YLR320W, strain mms22, stronger effect = lower value): 0.976
normalized growth (locus YLR342W, strain FKS1, stronger effect = lower value): 1
normalized growth (locus YLR357W, strain rsc2, stronger effect = lower value): 0.991
normalized growth (locus YLR370C, strain arc18, stronger effect = lower value): 1
normalized growth (locus YLR384C, strain iki3, stronger effect = lower value): 1
normalized growth (locus YML120C, strain ndi1, stronger effect = lower value): 1.02
normalized growth (locus YMR058W, strain fet3, stronger effect = lower value): 1
normalized growth (locus YMR125W, strain sto1, stronger effect = lower value): 0.977
normalized growth (locus YMR129W, stronger effect = lower value): 0.977
normalized growth (locus YMR205C, strain PFK2, stronger effect = lower value): 0.985
normalized growth (locus YMR231W, strain pep5, stronger effect = lower value): 1
normalized growth (locus YNL071W, strain lat1, stronger effect = lower value): 1.01
normalized growth (locus YNL183C, strain NPR1, stronger effect = lower value): 0.968
normalized growth (locus YNL209W, strain ssb2, stronger effect = lower value): 1
normalized growth (locus YNL248C, strain rpa49, stronger effect = lower value): 1.02
normalized growth (locus YNL322C, strain KRE1 (second series), stronger effect = lower value): 0.966
normalized growth (locus YNR049C, strain mso1, stronger effect = lower value): 0.999
normalized growth (locus YOR001W, strain rrp6, stronger effect = lower value): 0.998
normalized growth (locus YOR070C, strain gyp1, stronger effect = lower value): 0.998
normalized growth (locus YOR080W, strain dia2, stronger effect = lower value): 0.987
normalized growth (locus YOR083W, strain WHI5, stronger effect = lower value): 0.938
normalized growth (locus YOR106W, strain vam3, stronger effect = lower value): 0.979
normalized growth (locus YOR231W, strain MKK1, stronger effect = lower value): 1.07
normalized growth (locus YOR265W, strain rbl2, stronger effect = lower value): 1.01
normalized growth (locus YOR270C, strain vph1, stronger effect = lower value): 1.03
normalized growth (locus YOR290C, strain snf2, stronger effect = lower value): 0.984
normalized growth (locus YPL051W, strain arl3, stronger effect = lower value): 0.995
normalized growth (locus YPL078C, strain atp4, stronger effect = lower value): 0.984
normalized growth (locus YPL106C, strain sse1, stronger effect = lower value): 0.944
normalized growth (locus YPL240C, strain hsp82, stronger effect = lower value): 0.995
normalized growth (locus YPL256C, strain CLN2, stronger effect = lower value): 1.01
